# Rows were chosen to be rich in hits. Some 13% of all compounds tested hit in one or more screens of this group.
# G9a inh = qHTS Assay for Inhibitors of Histone Lysine Methyltransferase G9a. Histone-lysine N-methyltransferase EHMT2 (Homo sapiens), Q96KQ7. G9a H3K9 monomethylation, AlphaScreen, 2 h. Potency, µM (series often up to 102 µM), most hits filed as inhibitors. actives 8.8% (n = 350,000). AID 504332, 2011; further: nearly all actives have a fitted effect of over 75% in size
# Target sequence (Q96KQ7 913-1193 limits assumed): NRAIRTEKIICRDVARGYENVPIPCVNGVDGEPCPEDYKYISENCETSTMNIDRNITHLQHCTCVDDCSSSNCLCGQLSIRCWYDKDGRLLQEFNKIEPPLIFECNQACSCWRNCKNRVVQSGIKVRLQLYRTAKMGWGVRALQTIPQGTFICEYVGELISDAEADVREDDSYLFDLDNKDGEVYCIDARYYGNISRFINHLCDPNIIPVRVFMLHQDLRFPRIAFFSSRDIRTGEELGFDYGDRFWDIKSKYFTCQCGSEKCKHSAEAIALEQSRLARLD
#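 Compounds were preincubated with 20 nM G9a for 15 min, after which biotinylated H3K9 peptide (500 nM) and SAM (20 uM) started a 2 h room-temperature reaction. Monomethylated product was quantified by antibody-based AlphaScreen chemiluminescence.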
# Lamin A splicing = qHTS Assay for Modulators of Lamin A Splicing; HeLa LMNA splicing GFP/RFP minigene ratio, 48 h; Potency, µM (titrated, usually from 46.1 µM), actives largely listed as inhibitors; actives 0.01% (n = 200,000); active means well fitted inhibition curve with a large enough effect in the signal ratio, with a control signal flat, not every such curve was filed as active; inconclusive means small, poorly fitted or top-dose-only effect, or effect the other way, or a change in a side signal; the % refers to the signal ratio
#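 S3 HeLa cells stably expressing lamin A-EGFP splicing minigene plus DsRed2, 600 cells/well, 48 h compound exposure at 37C. Laser-scanning cytometry; analysed as GFP (500-530 nm)/RFP (575-640 nm) total intensity ratio; 0.5% DMSO vehicle.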
# Sfp inh = qHTS Assay for Inhibitors of Bacillus subtilis Sfp phosphopantetheinyl transferase (PPTase); 4'-phosphopantetheinyl transferase ffp (Bacillus subtilis), Q9F4F7; Biochemical Sfp PPTase activity, qHTS; Potency, µM, actives largely listed as inhibitors; actives 3.5% (n = 310,000); AID 1490, 2009;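 further: the enzyme is Sfp with the accession as filed and its product quenches rhodamine fluorescence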
#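 Step 1, compound plus 15 nM Sfp-PPTase, 15 min, room temperature. Step 2, add rhodamine-CoA (5 uM) and BHQ-2-YbbR (12.5 uM). Step 3, read 525/598 nm fluorescence at 0 and 30 min.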
# ALDH1A1 inh = qHTS Assay for Inhibitors of Aldehyde Dehydrogenase 1 (ALDH1A1) | Purified ALDH1A1, NADH fluorescence, propionaldehyde substrate | Potency, µM (top dose mostly 75.3 µM), usual class: inhibitors | actives 7.3% (n = 220,000) | AID 1030, 2008; active means well fitted inhibition curve with a large enough effect, not every such curve was filed as active; inconclusive means small, poorly fitted or top-dose-only effect, or another doubt; inactive means no such curve, though single readings can be large or run the other way
# miR-21 act = qHTS Assay for Modulators of miRNAs and/orActivators of miR-21. HeLa miR-21 FLuc reporter, luciferase, 48 h. Potency, µM (doses to about 38.3 µM), most hits filed as activators. 340,000 tested, under 10 active. AID 2288, 2010;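 further: miR-21 action dims this reporter so a rising signal means less miR-21 action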
#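 HeLa cells endogenously expressing miR-21, stably carrying CMV-driven firefly luciferase with a downstream miR-21 binding site, 2000 cells/well. Titrations up to approximately 40 uM, 48 hours; luciferase luminescence read.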
# JMJD2E inh = qHTS Assay for Inhibitors of Human Jumonji Domain Containing 2E (JMJD2E). Lysine-specific demethylase 4E (Homo sapiens), B2RXH2. Potency, µM (titrated, usually from 57.1 µM), usual class: inhibitors. actives 1.6% (n = 230,000). AID 2147, 2009. JMJD2E catalytic domain, FDH-coupled NADH fluorescence (FDH is formaldehyde dehydrogenase); further: nearly all actives have a fitted effect of over 50% in size
# Target sequence (B2RXH2 1-337 limits assumed): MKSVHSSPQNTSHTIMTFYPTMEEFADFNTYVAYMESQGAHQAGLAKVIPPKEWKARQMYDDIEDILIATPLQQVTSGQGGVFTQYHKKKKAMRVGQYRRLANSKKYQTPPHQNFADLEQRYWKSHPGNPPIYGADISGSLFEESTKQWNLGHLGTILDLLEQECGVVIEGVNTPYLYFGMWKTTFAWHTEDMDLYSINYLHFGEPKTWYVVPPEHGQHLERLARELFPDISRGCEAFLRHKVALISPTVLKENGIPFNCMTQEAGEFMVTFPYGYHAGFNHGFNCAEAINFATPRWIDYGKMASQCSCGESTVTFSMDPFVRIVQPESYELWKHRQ
# A number is an active result; – = inactive; ? = inconclusive; · = no result given; ! = not confirmed by another sample; [ ] = another dose, or the depositor's remark. Unless noted, the call rests on the fitted dose curve; in most records, active means well fitted curve in the direction sought with a large enough effect; inconclusive means small, poorly fitted or top-dose-only effect, or another doubt; inactive means no such curve, though single readings can be large; an effect the other way counts as inactive or inconclusive.
SMILES,G9a inh,Lamin A splicing,Sfp inh,ALDH1A1 inh,miR-21 act,JMJD2E inh
Cc1cc(/C=C2\C(=O)NC(=O)N(c3ccc(F)cc3)C2=O)c(C)n1-c1ccc(C(=O)O)cc1,·,·,–,7.94µM,–,–
COc1cccc(C2(C#N)CCN(C)CC2)c1,–,?,–,–,–,–
O=Cc1cn(Cc2cccc(F)c2)c2ccccc12,–,?,–,0.562µM,–,–
O=P(OCC(F)(F)C(F)F)(N1CCCCC1)N1CCCCC1,44.7µM,–,–,–,–,–
COc1cc(-c2nc3ccc(Cl)cn3c2Nc2ccc3c(c2)OCCO3)ccc1O,13µM,·,·,·,–,·
O=C1NC(=O)N(c2cccc(F)c2)C(=O)/C1=C/c1ccc(N2CCOCC2)cc1,·,·,32µM,5µM,–,?
O=c1[nH]c(=O)n(Cc2ccc(F)cc2)c(O)c1C=NCCCN1CCOCC1,–[12.7 µM],–,–,–,–,–
CC(=O)O[C@H]1C[C@H](O[C@H]2[C@@H](O)CC(O[C@H]3[C@@H](O)C[C@H](O[C@H]4CC[C@@]5(C)[C@H](CC[C@@H]6[C@@H]5CC[C@]5(C)[C@@H](C7=CC(=O)OC7)CC[C@]65O)C4)O[C@@H]3C)O[C@@H]2C)O[C@H](C)[C@H]1O[C@@H]1O[C@H](CO)[C@@H](O)[C@H](O)[C@H]1O (stereo partly specified),–[12.7 µM],·,–,·,·,·
NC1CCC(CC2CCC(N)CC2)CC1 (stereo unspecified),·,·,·,–,·,·
COc1cccc(CSc2nc(-c3ccccc3OC)nc3c2Cc2c(CO)cnc(C)c2O3)c1,?,·,·,·,–,·
C=CC[N+]1(C)CC[C@]23c4c5ccc(O)c4O[C@H]2C(=O)CC[C@@]3(O)[C@H]1C5 (stereo partly specified),1.58µM,·,·,·,·,·
CC1=[N+]([O-])C2(N)CCc3nonc3C2(O)C1 (stereo unspecified),–,–,–,7.08µM,–,–
c1cncc(C2CCCCN2)c1 (stereo unspecified),–,–,–,–,–,–
CC[C@@H]1CN2CCc3cc(OC)c(OC)cc3[C@@H]2C[C@@H]1C[C@H]1NCCc2cc(OC)c(OC)cc21,·,·,–,–,·,–
O=C(O)C(Oc1nc(=S)[nH]c(=S)[nH]1)(c1ccc(Cl)cc1)c1ccc(Cl)cc1,·,·,·,–[13.5 µM],·,·
COC(=O)CSc1n[nH]c(=S)s1,7.94µM,–,?,11.2µM,–,–
CCCC(=O)Nc1ccc(N2CCN(CC)CC2)c(Cl)c1,–[12.7 µM],–,–,–,–,–
CC(c1nc2ccccc2c(=O)[nH]1)N(C)CCOc1ccc(Cl)cc1 (stereo unspecified),–,·,–,·,–,–
C=CCSc1nnc(NC(=O)c2ccc(Cl)nc2)s1,–[12.7 µM],–,–,?,–,?
C/C=C1/CN2CC[C@]34C(=C(C=O)[C@@H]1C[C@H]23)Nc1c(O)cccc14,·,·,–,–,·,–
CCCCn1c(O)c(/C=N/N2CCCCC2c2cccnc2)c(=O)[nH]c1=S (stereo unspecified),8.9µM,?,–,–,–,–
CO/C1=C\C(C)=C\[C@@H](C)[C@@H](O)[C@H](C)C/C(C)=C/C=C/[C@H](OC)[C@H]([C@@H](C)[C@@H](O)[C@H](C)[C@H]2C[C@@H](O)[C@H](C)[C@@H](C(C)C)O2)OC1=O,–,·,–,–,·,·
C#CC[N+]1(C)[C@@H]2CC[C@H]1CC(OC(=O)C(CO)c1ccccc1)C2 (stereo partly specified),–[12.7 µM],·,–,·,–,·
CNCc1ccccc1,–[2.33 µM],·,–,–,·,?
COC1=CC(=O)O[C@@H](/C=C/c2ccccc2)C1,–[12.7 µM],·,·,12.6µM,·,·
SMILES,G9a inh,Lamin A splicing,Sfp inh,ALDH1A1 inh,miR-21 act,JMJD2E inh
Nc1ncnc2c1ncn2[C@@H]1O[C@H](COP(=O)(O)CP(=O)(O)OP(=O)(O)O)[C@@H](O)[C@H]1O,12.6µM!,·,56.2µM,–,·,·
Cc1nn(-c2ccccc2)c2c1C(c1ccc(F)cc1F)C(C#N)=C(N)O2 (stereo unspecified),–,–,–,13µM,–,–
C=CCn1c(O)c(/C=N/N2CCCCC2c2cccnc2)c(=O)[nH]c1=S (stereo unspecified),–,–,–,–,–,–
CCC(=O)Nc1ccc(N2CCN(CC)CC2)c(Cl)c1,79µM,–,–,–,–,–
O=C(CCS(=O)(=O)c1ccccc1)Nc1nnc(-c2ccco2)o1,31.6µM,·,?,·,–,·
Clc1ccc(-c2nc3ccc(Cl)cn3c2CN2CCOCC2)cc1,?,–,?,–,–,?
N#Cc1cccc(NC(=O)N2CC3(CCN(C(=O)Oc4ccccc4)CC3)C2)c1,–[12.7 µM],·,–,?,·,·
O=C(O)[C@H]1[O][Sb][O][C@@H](C(=O)O)C1O (stereo partly specified),·,·,·,–[13.5 µM],·,·
NC(=O)c1ccc(N=Nc2c(O)[nH]c(=O)[nH]c2=O)cc1,–,–,–,–,–,–
Cc1cc(/C=C2\C(=O)NC(=O)N(c3cccc(F)c3)C2=O)c(C)n1-c1ccc(C(=O)O)c(Cl)c1,35.5µM,·,–,·,–,·
O=C1NC(=O)C(=Cc2coc3ccc(O)cc3c2=O)C(=O)N1,·,–,12.6µM,3.55µM,–,17.8µM
Cc1ccc(OCC(=O)NCCN2CCN(C(=O)COc3ccc(C)cc3)CC2)cc1,–,–,–,?,–,–
Nc1ncnc2c1ncn2[C@@H]1O[C@H](COP(=O)(O)CP(=O)(O)O)[C@@H](O)[C@H]1O,–,·,–,–,·,·
CC[N+](=O)[O-],·,·,·,–,·,·
CNCC(O)c1cccc(OC(=O)c2ccccc2C)c1 (stereo unspecified),56.2µM,–,–,–,–,–
C[N+]1(C)CCC(OC(=O)C(c2ccccc2)c2ccccc2)CC1,6.7µM!,–,–,–,·,–
OCC1CCCN2CCCCC12 (stereo unspecified),–,·,–,–,·,–
CCOC(=O)N1CCN(C(=O)C(CC(C)C)NS(=O)(=O)c2ccc3c(c2)oc(=O)n3C)CC1 (stereo unspecified),–[12.7 µM],–,–,–,–,–
C[N+]1(C)C2CCC1CC(OC(=O)c1c[nH]c3ccccc13)C2 (stereo unspecified),10.6µM,?,–,22.4µM,·,–
CN1C(=O)c2ccccc2Sc2ccc(NC(=O)c3ccc(C(F)(F)F)cc3)cc21,–,–,·,·,?,·

# Source: PubChem (National Center for Advancing Translational Sciences (NCATS))
